# Laboratory results taken from PubChem BioAssay (NCATS).
# Inconclusive results are not listed. Active and inactive are the calls of the source. Unless noted, the call rests on the fitted dose curve; in most records, active means well fitted curve in the direction sought with a large enough effect; inconclusive means small, poorly fitted or top-dose-only effect, or another doubt; inactive means no such curve, though single readings can be large; an effect the other way counts as inactive or inconclusive.
# Legend:
# [1] = molecular target: Lysosomal acid glucosylceramidase (Homo sapiens) (UniProt P04062); assay: Glucocerebrosidase-p2 (AID 348; in the data active means potency below about 10 µM; further: potency means the concentration at half of the fitted maximal effect); conditions: purified GBA, blue fluorogenic substrate, 40 min
# Outline: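 Compounds titrated from 0.6 nM upwards against 0.2 nM enzyme in pH 5.9 citric acid/KH2PO4, taurocholate, tween-20; blue fluorogenic substrate 80 uM, 40 min room temperature, stopped and read Ex 365/Em 440 for AC50.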
# [2] = AP1 Signaling Pathway (AID 357; active means well fitted curve in either direction with a large enough effect, not every such curve was filed as active;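 further: ME-180 reporter cells stimulated with EGF at its EC50 level; on the % scale 0 is the no-effect control and ±100 the full control effect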); conditions: ME-180 AP-1-bla reporter, EGF-induced, beta-lactamase ratio, 5 h; at 7.69 µM (top of the series) unless noted
# Outline: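 Titration-series screen for positive or negative modulators of EC50 EGF-induced signaling in ME-180 cells carrying an AP-1-driven beta-lactamase reporter. After 5 hours at 37 degrees Celsius, CCF4 460nm/530nm emission ratio gave %Activity; AC50 values derived.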
# [3] = molecular target: Cytochrome P450 1A2 (Homo sapiens) (UniProt P05177); assay: p450-cyp1a2 (AID 410; calls by dose curve; further: potency means the concentration at half of the fitted maximal effect); conditions: recombinant CYP1A2, luciferin-ME demethylation, luminescence; series mostly up to 57 µM
# Outline: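 Luminescent readout of luciferin formed from Luciferin-ME by human CYP1A2; data normalized against complete inhibition by 57 uM furafylline. Enzyme 20nM, substrate 100uM at Km, 100mM KPO4 buffer, 60 min reaction at room temperature.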
# [4] = NFAT Signaling Pathway (AID 444; active means well fitted curve in either direction with a large enough effect, not every such curve was filed as active;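 further: carbachol stimulus at about its EC50 of 1 µM final; on the % scale 0 is the no-effect control and ±100 the full control effect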); conditions: Jurkat NFAT-bla M1, carbachol, beta-lactamase ratio, 5 h; at 7.69 µM (top of the series) unless noted
# Outline: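 Jurkat cells carrying an NFAT-driven β-lactamase reporter and co-transfected muscarinic M1 receptor were treated with compound plus carbachol (1 uM final, an EC50 level) for 5 h at 37 °C. CCF4 loading followed for 1 h at RT; 460/530 nm ratio gave %activity.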
# [5] = Stat Signaling Pathway (AID 446; active means well fitted curve in either direction with a large enough effect, not every such curve was filed as active;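 further: ME-180 cervical cancer cells given 40 pM IL-6 alongside compound; SIE-controlled beta-lactamase reporter measured as 460/530 nm FRET emission ratio; on the % scale 0 is the no-effect control and ±100 the full control effect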); conditions: ME-180 SIE beta-lactamase reporter, IL-6 stimulated, 5 h; at 7.69 µM (top of the series) unless noted
# Outline: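 ME-180 SIE-bla cells; overnight plating; cpd + IL-6 40 pM, 5 h, 37 C; LiveBLAzer 2.5 h RT; 460/530 nm emission ratio. Normalized to 300 pM IL-6 and 125 nM JAK inhibitor controls.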
# [6] = molecular target: Glucocorticoid receptor (Homo sapiens) (UniProt P04150); assay: GR-GFP Redistribution (AID 450;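 active means compounds whose dose series gives a full or clear partial fitted curve of increased nuclear translocation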; further: potency means the concentration at half of the fitted maximal effect); conditions: U2OS GR-GFP nuclear translocation, laser cytometry, 2 h
# [7] = molecular target: Glucocorticoid receptor (Homo sapiens) (UniProt P04150); assay: GR-EFC Redistribution (AID 451; calls by dose curve; further: potency means the concentration at half of the fitted maximal effect); conditions: CHO-K1 GR-EFC translocation, beta-gal luminescence, 2 h
# Outline: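 CHO-K1 cells stably expressing nuclear-localized β-gal enzyme acceptor and GR fused C-terminally to the enzyme donor fragment; ligand-driven nuclear translocation restores β-gal by complementation. Compounds titrated up to 46 uM final, 2 h at 37 °C; luminescence read.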
# [8] = molecular target: 3',5'-cyclic-AMP phosphodiesterase 4B (Homo sapiens) (UniProt Q07343); assay: qHTS Assay for Inhibitors of PDE-IV (AID 607; active means well fitted activation curve with a large enough effect in the main read-out, with a control signal flat, not every such curve was filed as active; further: % of control where 0% means no effect); conditions: HEK293 ACTOne CNG channel cells, membrane potential fluorescence; series mostly up to 22.9 µM
# Outline: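 ACTOne HEK293 cells carry a modified cAMP-gated CNG channel and express endogenous PDE4; plated 1000 cells/well, compounds up to 22.9 uM final. Membrane-potential dye fluorescence (ex 535/em 590) was read; parental cells received 10 uM forskolin + 100 uM RO 20-1724.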
# [9] = molecular target: Cytochrome P450 3A4 (Homo sapiens) (UniProt P08684); assay: qHTS Assay for Activators of Cytochrome P450 3A4 (AID 885); conditions: recombinant CYP3A4, Luciferin-PPXE luminescence, 60 min; series mostly up to 57.1 µM; further: nearly all actives have a fitted effect of over 65% in size
# Outline: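 20nM CYP3A4 + 25uM Luciferin-PPXE (=KM), 200mM KPO4; cpd 10 min RT; NADPH regen, 60 min RT; stop w/ detection buffer, 20 min; luminescence. Normalized to 57 uM ketoconazole.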
# [10] = Confirmation and Secondary Assay for Modulators of Hemoglobin Beta Chain Splicing at IVS2 654 locus (AID 910); conditions: HeLa EGFP-654 splicing reporter, GFP fluorescence, 48 h; series mostly up to 38.3 µM;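 further: per-well total GFP intensity by laser scanning cytometry after 2-day treatment; % of control where 0% means no effect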
# Outline: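 HeLa cells stably carrying EGFP interrupted by mutant beta-globin IVS2-654 intron (CMV-driven) were treated with compound for 2 days at 37C; corrected splicing was scored as total peak GFP intensity per well (488 nm excitation, 500-520 nm emission).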
# [11] = qHTS Assay for Identification of Small Molecule Agonists for Hypoxia Response Element Signaling Pathway (AID 914; active means well fitted activation curve with a large enough effect in the signal ratio, with a control signal flat, not every such curve was filed as active; the % refers to the signal ratio; further: % of control where 0% means no effect); conditions: ME-180 (cervical carcinoma) HRE-bla reporter, beta-lactamase ratio, CoCl2, 17 h; activation: stronger effect = higher value
# Outline: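 AC50 values come from titration-series %Activity, taken as the 460/530nm ratio of CCF4 fluorescence (excitation 405nm). CellSensor HRE-bla ME-180 cells were treated 17 hours at 37 C with compound plus an EC50 level of CoCl2.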
# [12] = Confirmation and Secondary Assay for Modulators of Hemoglobin Beta Chain Splicing at IVS2 705 locus (AID 930); conditions: HeLa EGFP-705 splicing reporter, GFP fluorescence, 48 h; series mostly up to 38.3 µM;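 further: HeLa cells stably expressing the EGFP-705 splicing reporter; % of control where 0% means no effect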
# Outline: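 Restored EGFP fluorescence after 2-day compound exposure reports splicing correction in IVS2-705 EGFP reporter HeLa cells; positive control was 500 nM splice-blocking PNA oligo. Signal measured as well total peak GFP intensity (488 nm excitation).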
# [13] = qHTS Assay for Lipid Storage Modulators (AID 1519; calls by dose curve); conditions: Drosophila S3 cells, BODIPY lipid droplet/cell ratio, laser cytometry, cells loaded with oleic acid; for activity change, negative = inhibition: at 57.5 µM (top of the series)
# Outline: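 Cells seeded at 5,000 per well were treated with compounds over a concentration series and loaded with oleic acid (400 uM, as added). Lipid droplet fluorescence (488 nm excitation, 500-530 nm channel) was read by laser-scanning cytometry and normalized to 20 uM Triacsin C.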
# [14] = molecular target: Ubiquitin carboxyl-terminal hydrolase 1 (Homo sapiens) (UniProt O94782); assay: Inhibitors of USP1/UAF1: Pilot qHTS (AID 504865); conditions: purified USP1/UAF1, Ub-rhodamine cleavage fluorescence; series mostly up to 54.9 µM;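 further: rhodamine fluorescence freed from ubiquitin-rhodamine substrate followed over time; top concentration of the series differs between compounds; on the % scale 0 is the no-effect control and ±100 the full control effect; nearly all actives have a fitted effect of over 35% in size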
# Outline: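 Deubiquitinase activity followed as kinetic rhodamine fluorescence release from 150 nM Ub-Rho. 1 nM USP1/UAF1 with compound, after 15 min room-temperature preincubation, in HEPES pH 7.8 buffer containing TCEP, EDTA, BSA and Tween-20.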
# [15] = Counterscreen qHTS for small molecule stabilizers of the endoplasmic reticulum resident proteome: GLuc-NoTag assay (AID 1508627); conditions: Gaussia luciferase NoTag secretion counterscreen, luminescence, thapsigargin 100 nM for final 4 h; series mostly up to 76.4 µM; further: potency means the concentration at half of the fitted maximal effect;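 on activity change, negative = inhibition: SH-SY5Y cells given compound then 100 nM thapsigargin to empty ER calcium; 0% = thapsigargin alone and -100% = DMSO vehicle control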
# Outline: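 SH-SY5Y cells stably expressing constitutively secreted GLuc (no SERCaMP tag) were pre-incubated 5 h, treated with compound for 19 h, then 100 nM thapsigargin for 4 h at 37C; medium GLuc read by coelenterazine luminescence.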
# [16] = Cell Viability qHTS for small molecule stabilizers of the endoplasmic reticulum resident proteome (AID 1508629); conditions: cell viability counter-screen, 100 nM thapsigargin for final 4 h;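 further: human SH-SY5Y neuroblastoma cells carrying the GLuc-SERCaMP reporter; compound exposure about 46 h in total before the viability read; on the % scale 0 is the no-effect control and ±100 the full control effect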
# [17] = molecular target: Mitogen-activated protein kinase 10 (Mus musculus) (UniProt Q61831); assay: JNK3 AlphaScreen Assay (AID 530; active means well fitted curve in either direction with a large enough effect, not every such curve was filed as active); conditions: JNK3 lysate, c-Jun phosphorylation; series mostly up to 57.1 µM
# Outline: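 Inhibitors reduce antibody binding to phosphorylated biotin-cJun, lowering AlphaScreen luminescence. Lysates from HepG2 cells pre-activated by IL-1beta plus TNF-alpha supplied JNK3; compounds were titrated.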
# [18] = Confirmatory qHTS for small molecule stabilizers of the endoplasmic reticulum resident proteome: Secreted ER Calcium Modulated Protein (SERCaMP) assay (AID 1508628); conditions: SERCaMP secreted luciferase ER calcium/proteostasis reporter; series mostly up to 76.3 µM; further: potency means the concentration at half of the fitted maximal effect; nearly all actives have a fitted effect of over 40% in size
# Outline: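 SH-SY5Y cells stably expressing GLuc-SERCaMP, treated 16 h with compound (primary 1.53, 7.67, 38.3 uM; confirmation 11 concentrations, up to 76.6 uM), then 100 nM thapsigargin for 4 h. Secreted Gaussia luciferase in medium read by coelenterazine luminescence.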
# [19] = molecular target: Cytochrome P450 2D6 (Homo sapiens) (UniProt P10635); assay: qHTS Assay for Inhibitors and Substrates of Cytochrome P450 2D6 (AID 891); conditions: recombinant CYP2D6, luciferin-ME EGE luminescence; series mostly up to 57.1 µM; further: potency means the concentration at half of the fitted maximal effect; nearly all actives have a fitted effect of over 60% in size
# Outline: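 Human CYP2D6 (5 nM) with 30 uM Luciferin-ME EGE (at Km) in 100 mM KPO4, compound preincubated 10 min, then NADPH regeneration system for 60 min at room temperature. Luciferin read by luminescence; normalized to 1.43 uM quinidine.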
# [20] = measured here: cell count channel max response
# [21] = measured here: lipid channel max response
# Glucocorticoid receptor (Homo sapiens), sequence (P04150 whole entry, looked up, the tested form may be a part): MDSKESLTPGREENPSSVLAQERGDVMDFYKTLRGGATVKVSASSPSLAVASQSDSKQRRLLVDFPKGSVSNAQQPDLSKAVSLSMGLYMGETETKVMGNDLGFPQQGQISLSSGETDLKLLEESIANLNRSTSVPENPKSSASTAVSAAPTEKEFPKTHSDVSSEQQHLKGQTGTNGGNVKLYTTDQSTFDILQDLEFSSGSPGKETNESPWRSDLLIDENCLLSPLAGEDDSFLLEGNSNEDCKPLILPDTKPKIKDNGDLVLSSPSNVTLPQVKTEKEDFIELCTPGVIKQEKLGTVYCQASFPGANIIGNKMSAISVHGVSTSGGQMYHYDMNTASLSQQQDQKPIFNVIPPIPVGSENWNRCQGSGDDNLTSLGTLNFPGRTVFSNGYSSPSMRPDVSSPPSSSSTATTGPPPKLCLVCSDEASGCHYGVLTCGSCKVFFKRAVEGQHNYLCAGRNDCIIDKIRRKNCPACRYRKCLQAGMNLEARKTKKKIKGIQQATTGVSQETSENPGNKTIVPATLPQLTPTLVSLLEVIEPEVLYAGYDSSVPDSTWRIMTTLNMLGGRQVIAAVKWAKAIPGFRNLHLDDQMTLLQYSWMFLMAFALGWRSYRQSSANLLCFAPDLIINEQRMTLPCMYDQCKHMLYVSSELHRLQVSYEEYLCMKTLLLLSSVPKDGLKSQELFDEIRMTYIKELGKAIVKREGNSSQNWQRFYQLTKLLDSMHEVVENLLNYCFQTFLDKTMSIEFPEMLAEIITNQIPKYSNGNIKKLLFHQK
# 3',5'-cyclic-AMP phosphodiesterase 4B (Homo sapiens), sequence (Q07343 whole entry, looked up): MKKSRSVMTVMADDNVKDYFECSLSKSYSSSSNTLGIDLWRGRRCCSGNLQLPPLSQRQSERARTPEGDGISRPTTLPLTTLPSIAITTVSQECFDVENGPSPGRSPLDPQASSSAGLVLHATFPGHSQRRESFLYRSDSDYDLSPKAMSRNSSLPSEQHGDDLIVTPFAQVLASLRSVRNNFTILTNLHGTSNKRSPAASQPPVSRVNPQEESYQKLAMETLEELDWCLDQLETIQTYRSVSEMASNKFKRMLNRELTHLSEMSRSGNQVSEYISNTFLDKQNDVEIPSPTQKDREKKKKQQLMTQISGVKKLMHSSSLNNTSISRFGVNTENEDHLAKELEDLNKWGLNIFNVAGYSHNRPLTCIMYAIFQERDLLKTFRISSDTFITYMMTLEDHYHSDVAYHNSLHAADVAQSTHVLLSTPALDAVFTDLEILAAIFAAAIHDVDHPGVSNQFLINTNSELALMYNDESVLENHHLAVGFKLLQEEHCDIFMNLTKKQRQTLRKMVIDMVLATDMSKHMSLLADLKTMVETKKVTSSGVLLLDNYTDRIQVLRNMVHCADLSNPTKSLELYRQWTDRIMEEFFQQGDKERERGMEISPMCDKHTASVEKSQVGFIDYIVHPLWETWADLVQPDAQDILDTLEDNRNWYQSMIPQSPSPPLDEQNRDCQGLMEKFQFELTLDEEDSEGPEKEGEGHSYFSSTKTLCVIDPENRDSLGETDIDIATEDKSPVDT
# Cytochrome P450 1A2 (Homo sapiens), sequence (P05177 whole entry, looked up): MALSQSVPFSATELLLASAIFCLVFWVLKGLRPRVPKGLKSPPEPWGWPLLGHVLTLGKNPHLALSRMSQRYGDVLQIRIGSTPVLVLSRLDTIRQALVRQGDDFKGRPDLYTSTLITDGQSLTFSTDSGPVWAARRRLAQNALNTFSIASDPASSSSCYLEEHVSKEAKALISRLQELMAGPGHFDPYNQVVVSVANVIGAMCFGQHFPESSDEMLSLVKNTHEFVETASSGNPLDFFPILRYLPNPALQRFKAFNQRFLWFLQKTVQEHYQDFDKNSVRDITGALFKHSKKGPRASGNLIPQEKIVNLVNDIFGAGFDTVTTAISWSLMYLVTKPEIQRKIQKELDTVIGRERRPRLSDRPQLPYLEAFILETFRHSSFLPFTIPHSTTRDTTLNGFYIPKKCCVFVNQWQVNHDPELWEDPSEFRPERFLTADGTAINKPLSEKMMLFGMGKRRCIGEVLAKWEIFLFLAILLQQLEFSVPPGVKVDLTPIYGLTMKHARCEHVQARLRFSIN
# Lysosomal acid glucosylceramidase (Homo sapiens), sequence (P04062 whole entry, looked up): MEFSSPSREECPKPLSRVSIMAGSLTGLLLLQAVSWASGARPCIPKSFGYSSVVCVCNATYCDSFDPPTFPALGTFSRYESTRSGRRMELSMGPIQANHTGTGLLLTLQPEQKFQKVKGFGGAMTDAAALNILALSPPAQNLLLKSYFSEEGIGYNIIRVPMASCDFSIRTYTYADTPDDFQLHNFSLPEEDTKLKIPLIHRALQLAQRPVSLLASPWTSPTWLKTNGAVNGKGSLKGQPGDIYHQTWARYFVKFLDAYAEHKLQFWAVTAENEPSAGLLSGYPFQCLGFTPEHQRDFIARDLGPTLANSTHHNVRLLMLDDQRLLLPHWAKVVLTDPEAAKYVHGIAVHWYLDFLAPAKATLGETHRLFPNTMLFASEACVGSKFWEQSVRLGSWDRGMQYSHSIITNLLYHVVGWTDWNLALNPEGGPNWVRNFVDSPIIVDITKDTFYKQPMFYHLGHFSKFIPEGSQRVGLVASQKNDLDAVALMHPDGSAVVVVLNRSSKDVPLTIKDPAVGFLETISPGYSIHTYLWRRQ
# Cytochrome P450 3A4 (Homo sapiens), sequence (P08684 whole entry, looked up): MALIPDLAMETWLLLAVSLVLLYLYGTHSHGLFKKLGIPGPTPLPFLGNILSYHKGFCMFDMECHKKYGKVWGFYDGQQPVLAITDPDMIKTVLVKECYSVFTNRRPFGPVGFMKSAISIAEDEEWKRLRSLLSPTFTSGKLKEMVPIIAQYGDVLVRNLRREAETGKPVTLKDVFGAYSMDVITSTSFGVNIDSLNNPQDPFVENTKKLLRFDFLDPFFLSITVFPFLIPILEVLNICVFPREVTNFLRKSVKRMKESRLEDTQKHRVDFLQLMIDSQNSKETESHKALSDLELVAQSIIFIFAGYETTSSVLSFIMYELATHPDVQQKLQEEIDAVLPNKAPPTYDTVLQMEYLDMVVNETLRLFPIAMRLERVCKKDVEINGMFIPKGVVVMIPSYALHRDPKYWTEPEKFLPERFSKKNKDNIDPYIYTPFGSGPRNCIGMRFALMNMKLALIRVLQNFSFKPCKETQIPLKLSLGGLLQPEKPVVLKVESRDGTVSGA
# Cytochrome P450 2D6 (Homo sapiens), sequence (P10635 whole entry, looked up): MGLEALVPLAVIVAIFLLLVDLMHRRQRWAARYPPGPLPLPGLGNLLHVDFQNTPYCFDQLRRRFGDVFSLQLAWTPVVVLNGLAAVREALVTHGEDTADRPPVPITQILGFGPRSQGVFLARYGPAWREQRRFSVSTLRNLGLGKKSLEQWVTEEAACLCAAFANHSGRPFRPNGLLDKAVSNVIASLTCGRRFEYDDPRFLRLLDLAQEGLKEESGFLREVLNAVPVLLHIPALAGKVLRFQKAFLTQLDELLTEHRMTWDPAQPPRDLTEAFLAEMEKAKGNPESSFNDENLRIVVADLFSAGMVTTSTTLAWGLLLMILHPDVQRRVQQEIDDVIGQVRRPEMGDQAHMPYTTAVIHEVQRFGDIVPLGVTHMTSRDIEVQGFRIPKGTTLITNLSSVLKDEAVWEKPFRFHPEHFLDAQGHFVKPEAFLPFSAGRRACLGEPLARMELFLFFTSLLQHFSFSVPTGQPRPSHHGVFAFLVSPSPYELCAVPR
# Ubiquitin carboxyl-terminal hydrolase 1 (Homo sapiens), sequence (O94782 whole entry, looked up): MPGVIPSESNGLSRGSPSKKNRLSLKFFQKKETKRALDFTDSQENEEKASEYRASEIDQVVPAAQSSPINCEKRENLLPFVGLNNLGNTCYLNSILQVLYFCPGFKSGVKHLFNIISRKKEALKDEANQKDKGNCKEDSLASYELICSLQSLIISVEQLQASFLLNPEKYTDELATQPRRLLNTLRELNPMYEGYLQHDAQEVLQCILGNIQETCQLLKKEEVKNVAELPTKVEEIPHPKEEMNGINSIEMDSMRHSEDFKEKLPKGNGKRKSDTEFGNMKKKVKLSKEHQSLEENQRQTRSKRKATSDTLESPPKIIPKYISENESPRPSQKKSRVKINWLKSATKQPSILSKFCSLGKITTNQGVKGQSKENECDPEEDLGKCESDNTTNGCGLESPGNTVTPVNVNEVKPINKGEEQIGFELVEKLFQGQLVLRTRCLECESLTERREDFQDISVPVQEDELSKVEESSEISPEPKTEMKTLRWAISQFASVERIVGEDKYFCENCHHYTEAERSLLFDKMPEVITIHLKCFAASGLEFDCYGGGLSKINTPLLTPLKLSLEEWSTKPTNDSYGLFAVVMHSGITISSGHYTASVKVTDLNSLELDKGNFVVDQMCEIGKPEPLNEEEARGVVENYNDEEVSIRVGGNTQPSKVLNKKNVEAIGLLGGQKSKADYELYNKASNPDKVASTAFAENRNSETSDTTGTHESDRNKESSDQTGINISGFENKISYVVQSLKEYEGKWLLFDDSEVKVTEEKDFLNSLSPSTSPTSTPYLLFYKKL
smiles,measurement,setting,value
CN(C)c1ccc(-c2nccc(NCCN3CCOCC3)n2)cc1,Potency,[1],> 11.4 µM (inactive)
same,"activity change, negative = inhibition",[2],-7.61% (inactive)
same,Potency,[3],1.26 µM (active)
same,"activity change, negative = inhibition",[4],7.2% (inactive)
same,"activity, negative = inhibition",[5],11.1% (inactive)
same,Potency,[6],> 46 µM (inactive)
same,Potency,[7],> 46 µM (inactive)
same,Potency,[8],inactive
same,Potency,[9],inactive
same,outcome,[10],inactive
same,activation,[11],-5.52% (inactive)
same,outcome,[12],inactive
same,"activity change, negative = inhibition",[13],-20.5% (inactive)
same,max response,[13]; [20],-10.5%
same,max response,[13]; [21],-26.5%
same,Potency,[14],inactive
same,Potency,[15],inactive
same,max response,[16],10.1% (inactive)
COc1cccc(Cn2c(=O)c(C)nc3cnc(N4CCNCC4)nc32)c1,"activity change, negative = inhibition",[2],4.85% (inactive)
same,"activity change, negative = inhibition",[4],-10.9% (inactive)
same,"activity, negative = inhibition",[5],-3.45% (inactive)
same,Potency,[6],> 9.22 µM (inactive)
same,Potency,[7],> 46 µM (inactive)
same,outcome,[17],inactive
same,Potency,[8],inactive
same,Potency,[15],28.2 µM (active)
same,Potency,[18],35.5 µM (active)
COc1ccccc1CNc1ncnc2ccc(-c3ccccc3CN(C)C)cc12,Potency,[1],> 11.4 µM (inactive)
same,"activity change, negative = inhibition",[2],-6.09% (inactive)
same,Potency,[3],15.8 µM (active)
same,"activity, negative = inhibition",[5],-9.28% (inactive)
same,Potency,[6],> 46 µM (inactive)
same,Potency,[7],> 46 µM (inactive)
same,outcome,[17],inactive
same,Potency,[9],inactive
same,Potency,[19],2.51 µM (active)
same,outcome,[10],inactive
same,outcome,[12],inactive
same,"activity change, negative = inhibition",[13],5.99% (inactive)
same,max response,[13]; [20],-1.21%
same,max response,[13]; [21],3.46%
same,Potency,[15],inactive
same,Potency,[18],10 µM (active)
